# Assay results from PubChem BioAssay.
# Where “and” joins values, the source holds several entries; their conditions need not be identical. Identical values can stand only once. Calls of active or inactive are those of the source. Cut-off read from the data, not from the text of the source, unless noted: active = inhibition above about 80%; inactive = the rest.
# Key:
# F380Y = assay: modulators of BK channel variants, profiling panel, selectivity assay, cell-based, U2OS BacMam, thallium flux, beta subunits (AID 1259406;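 active = thallium flux through the channel raised or lowered by more than 3 SD from vehicle-only wells, actives on both sides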;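 note: initial slope of Thallos dye fluorescence rise after thallium is added; log ratio against the mean of 0.3% DMSO vehicle wells on the same plate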); details: at 30 µM
# F380Y/beta2Delta = assay: as above; details: at 30 µM
# [1] = biological target: Calcium-activated potassium channel subunit alpha-1 (Homo sapiens) + Leucine-rich repeat-containing protein 26 (Homo sapiens) (UniProt Q12791+Q2I0M4); assay: as above; details: F380Y/Slo1WT/gamma1, at 30 µM
# Calcium-activated potassium channel subunit alpha-1 (Homo sapiens) + Leucine-rich repeat-containing protein 26 (Homo sapiens), sequence (Q2I0M4 whole entry, looked up, one chain of several): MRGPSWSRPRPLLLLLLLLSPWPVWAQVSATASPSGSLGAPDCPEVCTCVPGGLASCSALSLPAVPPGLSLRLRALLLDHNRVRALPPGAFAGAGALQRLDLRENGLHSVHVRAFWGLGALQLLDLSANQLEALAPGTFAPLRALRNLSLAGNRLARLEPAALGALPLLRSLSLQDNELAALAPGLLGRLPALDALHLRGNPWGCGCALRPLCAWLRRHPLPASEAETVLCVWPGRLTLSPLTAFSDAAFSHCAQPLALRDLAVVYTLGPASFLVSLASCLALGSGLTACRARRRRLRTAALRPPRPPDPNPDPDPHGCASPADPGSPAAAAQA
# R275C = assay: as above; details: at 30 µM
# R275C/beta1 = assay: as above; details: at 30 µM
# R275C/beta2Delta = assay: as above; details: at 30 µM
# [2] = UWB1.289 ovarian carcinoma cell growth inhibition, synergistic combos for chromothripsis tumors, BGB or cisplatin combos (AID 1671456); details: UWB1.289 ovarian carcinoma cells, stronger effect = higher value;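 note: cells exposed to compound for four days; 0% = vehicle DMSO and 100% = killing by high DMSO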
# [3] = LFS_MB_2R medulloblastoma cell growth inhibition, synergistic combos for chromothripsis tumors, cisplatin combos (AID 1671457); details: LFS_MB_2R medulloblastoma cells, stronger effect = higher value;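 note: cells exposed to compound for four days before readout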
# [4] = MDA-MB-436 breast carcinoma cell growth inhibition, synergistic combos for chromothripsis tumors, BGB or cisplatin combos (AID 1671458; call rule not given here;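 note: cells exposed for 96 hours; 0% = vehicle DMSO and 100% = killing by high DMSO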); details: MDA-MB-436 breast carcinoma growth inhibition, drug combinations, stronger effect = higher value
# [5] = UWB1.289_BRCA1 ovarian cancer growth, cell-based, BGB or cisplatin combinations (AID 1671459); details: UWB1.289 BRCA1 ovarian carcinoma, drug combinations, stronger effect = higher value
# [6] = human astrocyte viability loss, single and combined drugs, cytotoxicity control for chromothriptic childhood tumor combination screen, cell-based, BGB or cisplatin IC20 combos (AID 1671460); details: Human astrocytes, drug combinations, stronger effect = higher value;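 note: cells exposed to compounds for 96 hours before viability readout; 0% = vehicle and 100% = killing control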
# [7] = growth inhibition of BT084 medulloblastoma cells, cell-based, ICGC_MB145, cisplatin and BGB IC40 combos (AID 1671461); details: drug combinations, stronger effect = higher value;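 note: cells exposed to drugs for 96 hours; 0% = vehicle DMSO and 100% = high DMSO full killing control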
# [8] = growth inhibition of RCMB18 medulloblastoma cells, cell-based, cisplatin and BGB IC40 combos (AID 1671462); details: stronger effect = higher value;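 note: cells exposed to compound for four days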
# [9] = growth inhibition of CRL1545 osteosarcoma cells, cell-based, cisplatin and BGB IC20 combos (AID 1671464); details: stronger effect = higher value;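 note: cells exposed to compound for 96 hours before readout; 0% = vehicle DMSO and 100% = high DMSO killing control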
# [10] = measured here: inhibition with BGB combination, at 0.05 µM
# [11] = measured here: inhibition with cisplatin combination, at 0.05 µM
# [12] = measured here: combination with cisplatin, at 0.5 µM
# [13] = measured here: combination with cisplatin, at 5 µM
# [14] = measured here: BGB combination, at 0.5 µM
# [15] = measured here: BGB combination, at 5 µM
# [16] = measured here: cisplatin combination, at 0.5 µM
# [17] = measured here: cisplatin combination, at 5 µM
# [18] = BGB combination, concentration series, at 5 µM
# [19] = cisplatin combination, concentration series, at 5 µM
# [20] = measured here: combo with BGB IC20, at 0.5 µM
# [21] = measured here: combo with cisplatin IC20, at 0.5 µM
# [22] = cisplatin combination, at 0.5 µM
# [23] = measured here: BGB IC40 combination 0.05 uM, at 0.05 µM
# [24] = measured here: BGB IC40 combination, at 0.05 µM
# [25] = measured here: with BGB IC20 combination, at 0.5 µM
# [26] = measured here: with cisplatin IC20 combination, at 0.5 µM
compound,measurement,setting,value
Cc1ccc(NC(=O)c2ccc(CN3CCN(C)CC3)cc2)cc1Nc1nccc(-c2cccnc2)n1,log fold change Tl+ flux,F380Y,0.141 (active)
same,log fold change Tl+ flux,F380Y/beta2Delta,0.0732 (inactive)
same,log fold change Tl+ flux,[1],-0.0387 (inactive)
same,log fold change Tl+ flux,R275C,-0.00147 (inactive)
same,log fold change Tl+ flux,R275C/beta1,0.00665 (inactive)
same,log fold change Tl+ flux,R275C/beta2Delta,0.0291 (inactive)
CN(Cc1cnc2nc(N)nc(N)c2n1)c1ccc(C(=O)N[C@@H](CCC(=O)O)C(=O)O)cc1,log fold change Tl+ flux,F380Y,-0.0413 (inactive)
same,log fold change Tl+ flux,F380Y/beta2Delta,-0.018 (inactive)
same,log fold change Tl+ flux,[1],0.0152 (inactive)
same,log fold change Tl+ flux,R275C,0.0652 (inactive)
same,log fold change Tl+ flux,R275C/beta1,-0.0323 (inactive)
same,log fold change Tl+ flux,R275C/beta2Delta,0.0014 (inactive)
O=NN(CCCl)C(=O)NCCCl,inhibition,[2]; at 0.5 µM,-5.7% (inactive)
same,inhibition,[2]; [10],-21%
same,inhibition,[2]; [11],-12%
same,inhibition,[3]; at 0.5 µM,-21.9% (inactive)
same,inhibition,[3]; [12],-14.5%
same,inhibition,[3]; [13],-18.3%
same,inhibition,[4]; at 0.5 µM,-8.21% (inactive)
same,inhibition,[4]; [14],-10%
same,inhibition,[4]; [15],-8.63%
same,inhibition,[4]; [16],-2.04%
same,inhibition,[4]; [17],-6.22%
same,inhibition,[5]; [18],3.47%
same,inhibition,[5]; at 0.5 µM,-1.58% (inactive)
same,inhibition,[5]; [19],19.3%
same,inhibition,[6]; at 0.5 µM,12.8% (inactive)
same,inhibition,[6]; [20],26.4%
same,inhibition,[6]; [21],2.42%
same,inhibition,[7]; at 0.5 µM,-12.6% (inactive)
same,inhibition,[7]; [22],-0.565%
same,inhibition,"[7]; cisplatin combination, at 5 µM",5.72%
same,inhibition,[7]; [23],22.3%
same,inhibition,"[7]; single agent, at 5 µM",10.8%
same,inhibition,[8]; at 0.5 µM,-5.05% (inactive)
same,inhibition,"[8]; cisplatin combo, at 5 µM",-0.239%
same,inhibition,[8]; [24],-34.5%
same,inhibition,[8]; [12],22.9%
same,inhibition,"[8]; single agent, at 5 µM",-38.3%
same,inhibition,[9]; at 0.5 µM,-14.2% (inactive)
same,inhibition,[9]; [25],-17.2%
same,inhibition,[9]; [26],-12.8%
same,inhibition,"[9]; single agent, at 0.05 µM",-3.95%
same,inhibition,"[9]; single agent, at 5 µM",10.1%
S=P(N1CC1)(N1CC1)N1CC1,inhibition,[2]; at 0.5 µM,-18.2% (inactive) and 3.65% (inactive)
same,inhibition,[2]; [10],-11.2% and -17.2%
same,inhibition,[2]; [11],-30.7% and -4.4%
same,inhibition,[3]; at 0.5 µM,-6.41% (inactive) and -22.2% (inactive)
same,inhibition,[3]; [12],-11.5% and -15%
same,inhibition,[3]; [13],6.16% and -16.8%
same,inhibition,[4]; at 0.5 µM,3.12% (inactive) and -15.6% (inactive)
same,inhibition,[4]; [14],5.95% and -18.7%
same,inhibition,[4]; [15],29.4% and 17.8%
same,inhibition,[4]; [16],-1.16% and -30.9%
same,inhibition,[4]; [17],28.2% and 9.67%
same,inhibition,[5]; [18],4.52% and 17.6%
same,inhibition,[5]; at 0.5 µM,-8.8% (inactive) and -2.14% (inactive)
same,inhibition,[5]; [19],2.09% and 16%
same,inhibition,[6]; at 0.5 µM,-9.07% (inactive) and -1.79% (inactive)
same,inhibition,[6]; [20],3.46% and -2.7%
same,inhibition,[6]; [21],-14.4% and -11.6%
same,inhibition,[7]; at 0.5 µM,0.706% (inactive) and -3.22% (inactive)
same,inhibition,[7]; [22],-14.4% and 6.01%
same,inhibition,"[7]; cisplatin combination, at 5 µM",-20% and -51.6%
same,inhibition,[7]; [23],-8.78% and -15.6%
same,inhibition,"[7]; single agent, at 5 µM",-22.6% and -19.6%
same,inhibition,[8]; at 0.5 µM,-6.9% (inactive) and -9.28% (inactive)
same,inhibition,"[8]; cisplatin combo, at 5 µM",-6.08% and -6.23%
same,inhibition,[8]; [24],-9.84% and -6.48%
same,inhibition,[8]; [12],-21.1% and 0.266%
same,inhibition,"[8]; single agent, at 5 µM",-45.9% and -29.6%
same,inhibition,[9]; at 0.5 µM,-18.6% (inactive) and -31% (inactive)
same,inhibition,[9]; [25],7.82% and -2.28%
same,inhibition,[9]; [26],-31.7% and -45.4%
same,inhibition,"[9]; single agent, at 0.05 µM",-43.5% and 4.65%
same,inhibition,"[9]; single agent, at 5 µM",-38.5% and 10.3%
